Among the data in PubChem BioAssay (EPA / NIEHS) are outcome and AC50 values, retold here.

For experiment [1], the target named is human Insulin Receptor (InsR), INSR (gene 3643) (UniProt P06213). Kind of experiment: NVS_ENZ_hInsR: NovaScreen (NVS) Enzymatic Assay for human Insulin Receptor (InsR) (AID 2283168). In short, it runs like this: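 Fluorescent substrate phosphorylation by recombinant kinase, product resolved by electrophoretic mobility shift, read 1 h after dosing. Screened in duplicate at 25 uM; hits (e.g., 30% inhibition) run in concentration-response to 50 uM; DMSO as baseline.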

Experiment [2] has as its target human IkappaB Kinase alpha (IKKa), CHUK (gene 1147) (UniProt O15111). Briefly: NVS_ENZ_hIKKa: NovaScreen (NVS) Enzymatic Assay for human IkappaB Kinase alpha (IKKa) (AID 2283167). In short, it runs like this: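 Cell-free recombinant human IKKa with fluorescent substrate, product separated by electrophoretic mobility shift; read 1 hour after dosing. Primary screen duplicate at 25 uM, actives then concentration-response up to 50 uM; loss of signal relative to DMSO.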

The target in experiment [3] is human Matrix Metalloproteinase-9 (MMP9), MMP9 (gene 4318) (UniProt P14780). Kind of experiment: NVS_ENZ_hMMP9: NovaScreen (NVS) Enzymatic Assay for human Matrix Metalloproteinase-9 (MMP9) (AID 2283190).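 Also: cell-free recombinant MMP9 protease activity read by fluorescent substrate signal; active means inhibition seen as loss of fluorescence signal versus DMSO.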 In short, it runs like this: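 Extracted enzyme, fluorescent substrate, 1 h post-dose read. Single conc 25 uM in duplicate, then concentration series for actives. Activity = signal loss relative to DMSO negative control.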
Chain of human Matrix Metalloproteinase-9 (MMP9), MMP9 (gene 4318) (P14780 whole entry, looked up): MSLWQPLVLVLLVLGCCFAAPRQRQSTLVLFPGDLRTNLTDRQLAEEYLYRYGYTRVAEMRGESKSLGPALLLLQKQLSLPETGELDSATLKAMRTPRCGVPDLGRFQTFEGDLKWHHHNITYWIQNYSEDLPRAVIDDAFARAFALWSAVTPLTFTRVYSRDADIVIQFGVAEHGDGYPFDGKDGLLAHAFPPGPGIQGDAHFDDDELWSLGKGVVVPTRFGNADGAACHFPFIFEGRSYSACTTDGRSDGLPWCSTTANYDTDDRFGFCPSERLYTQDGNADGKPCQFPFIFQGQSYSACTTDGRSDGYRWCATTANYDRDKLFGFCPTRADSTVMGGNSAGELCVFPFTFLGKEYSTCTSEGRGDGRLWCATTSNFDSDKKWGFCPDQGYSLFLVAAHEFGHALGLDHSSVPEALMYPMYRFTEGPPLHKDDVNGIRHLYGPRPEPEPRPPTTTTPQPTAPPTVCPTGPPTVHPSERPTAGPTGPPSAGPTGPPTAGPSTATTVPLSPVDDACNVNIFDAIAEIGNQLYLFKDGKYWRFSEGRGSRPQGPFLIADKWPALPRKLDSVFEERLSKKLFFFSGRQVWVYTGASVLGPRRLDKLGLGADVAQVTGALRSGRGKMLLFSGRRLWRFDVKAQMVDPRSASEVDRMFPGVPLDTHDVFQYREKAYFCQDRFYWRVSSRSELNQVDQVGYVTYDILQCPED

For experiment [4], the target named is human Phosphodiesterase 4A1 (PDE4A1), PDE4A (gene 5141) (UniProt P27815). Briefly: NVS_ENZ_hPDE4A1: NovaScreen (NVS) Enzymatic Assay for human Phosphodiesterase 4A1 (PDE4A1) (AID 2283191). Put shortly: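 Cell-free recombinant human PDE4A1 with fluorescent substrate; product separated by electrophoretic mobility shift, 1 h. Screened at 25 uM, then up to 50 uM in concentration-response; loss of signal fitted against DMSO.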
Chain of human Phosphodiesterase 4A1 (PDE4A1), PDE4A (gene 5141) (P27815 whole entry, looked up): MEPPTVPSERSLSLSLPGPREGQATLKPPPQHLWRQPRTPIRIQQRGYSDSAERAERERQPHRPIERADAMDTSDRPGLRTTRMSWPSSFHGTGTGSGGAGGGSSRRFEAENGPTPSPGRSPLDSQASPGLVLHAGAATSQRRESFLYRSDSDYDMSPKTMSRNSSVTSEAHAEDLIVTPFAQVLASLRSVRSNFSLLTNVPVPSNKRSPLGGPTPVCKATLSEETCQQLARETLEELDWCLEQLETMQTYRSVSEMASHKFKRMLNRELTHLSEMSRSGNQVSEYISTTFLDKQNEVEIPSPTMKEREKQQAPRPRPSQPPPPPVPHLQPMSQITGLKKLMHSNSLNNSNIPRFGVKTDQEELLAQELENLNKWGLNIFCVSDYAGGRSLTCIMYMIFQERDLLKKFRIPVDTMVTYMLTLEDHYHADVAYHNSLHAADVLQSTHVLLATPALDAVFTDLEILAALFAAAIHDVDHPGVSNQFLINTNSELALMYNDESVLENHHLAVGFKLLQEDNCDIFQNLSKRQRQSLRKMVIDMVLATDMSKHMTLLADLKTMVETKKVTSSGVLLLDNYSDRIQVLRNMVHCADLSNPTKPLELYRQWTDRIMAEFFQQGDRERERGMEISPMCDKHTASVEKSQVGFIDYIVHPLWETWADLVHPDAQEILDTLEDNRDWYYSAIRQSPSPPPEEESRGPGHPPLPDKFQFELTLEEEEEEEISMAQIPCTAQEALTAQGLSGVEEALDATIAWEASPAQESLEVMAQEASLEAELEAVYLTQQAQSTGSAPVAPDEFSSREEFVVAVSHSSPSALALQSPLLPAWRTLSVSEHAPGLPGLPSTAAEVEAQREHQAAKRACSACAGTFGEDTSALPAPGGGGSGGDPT

Experiment [5] deals with Mitogen-activated protein kinase 3 (Homo sapiens) (UniProt P27361). Kind of experiment: NVS_ENZ_hMAPK3: NovaScreen (NVS) Enzymatic Assay for human Mitogen-Activated Protein Kinase 3 (MAPK 3) (AID 2283177). In short, it runs like this: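 Cell-free enzymatic assay with recombinant protein and specific substrate; fluorescence and electrophoretic mobility shift read-out 1 h after dosing. Primary screen duplicate at 25 uM; actives then run in concentration-response up to 50 uM, loss of signal versus DMSO.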
Chain of Mitogen-activated protein kinase 3 (Homo sapiens) (P27361 whole entry, looked up): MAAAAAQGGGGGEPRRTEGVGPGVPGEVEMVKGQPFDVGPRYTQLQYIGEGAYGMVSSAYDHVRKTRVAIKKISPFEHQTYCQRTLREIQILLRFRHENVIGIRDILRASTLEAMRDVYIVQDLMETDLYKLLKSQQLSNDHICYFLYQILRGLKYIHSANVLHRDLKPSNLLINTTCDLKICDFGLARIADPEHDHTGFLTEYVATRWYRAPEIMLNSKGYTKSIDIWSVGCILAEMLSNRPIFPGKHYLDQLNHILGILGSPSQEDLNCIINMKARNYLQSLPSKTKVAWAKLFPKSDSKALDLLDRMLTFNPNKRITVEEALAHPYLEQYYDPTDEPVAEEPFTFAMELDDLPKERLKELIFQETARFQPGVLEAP

The target in experiment [6] is human Janus Kinase 2 (Jak2), JAK2 (gene 3717) (UniProt O60674). Briefly: NVS_ENZ_hJak2: NovaScreen (NVS) Enzymatic Assay for human Janus Kinase 2 (Jak2) (AID 2283169). Put shortly:
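Cell-free recombinant human JAK2 enzyme activity assay, fluorescence/electrophoretic mobility shift read 1 h after dosing. Screened in duplicate at 25 uM, then concentration-response up to 50 uM; activity as signal loss relative to DMSO.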

For experiment [7], the target named is human MET Proto-Oncogene, Receptor Tyrosine Kinase (MET), MET (gene 4233) (UniProt P08581). Briefly: NVS_ENZ_hMet: NovaScreen (NVS) Enzymatic Assay for human MET Proto-Oncogene, Receptor Tyrosine Kinase (MET) (AID 2283180). Put shortly: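 Cell-free MET kinase assay using recombinant protein and fluorescent substrate, with mobility-shift separation; read 1 h after dosing. Primary duplicate at 25 uM; actives in singleton concentration-response to 50 uM maximum. Signal loss versus DMSO.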
Chain of human MET Proto-Oncogene, Receptor Tyrosine Kinase (MET), MET (gene 4233) (P08581 whole entry, looked up): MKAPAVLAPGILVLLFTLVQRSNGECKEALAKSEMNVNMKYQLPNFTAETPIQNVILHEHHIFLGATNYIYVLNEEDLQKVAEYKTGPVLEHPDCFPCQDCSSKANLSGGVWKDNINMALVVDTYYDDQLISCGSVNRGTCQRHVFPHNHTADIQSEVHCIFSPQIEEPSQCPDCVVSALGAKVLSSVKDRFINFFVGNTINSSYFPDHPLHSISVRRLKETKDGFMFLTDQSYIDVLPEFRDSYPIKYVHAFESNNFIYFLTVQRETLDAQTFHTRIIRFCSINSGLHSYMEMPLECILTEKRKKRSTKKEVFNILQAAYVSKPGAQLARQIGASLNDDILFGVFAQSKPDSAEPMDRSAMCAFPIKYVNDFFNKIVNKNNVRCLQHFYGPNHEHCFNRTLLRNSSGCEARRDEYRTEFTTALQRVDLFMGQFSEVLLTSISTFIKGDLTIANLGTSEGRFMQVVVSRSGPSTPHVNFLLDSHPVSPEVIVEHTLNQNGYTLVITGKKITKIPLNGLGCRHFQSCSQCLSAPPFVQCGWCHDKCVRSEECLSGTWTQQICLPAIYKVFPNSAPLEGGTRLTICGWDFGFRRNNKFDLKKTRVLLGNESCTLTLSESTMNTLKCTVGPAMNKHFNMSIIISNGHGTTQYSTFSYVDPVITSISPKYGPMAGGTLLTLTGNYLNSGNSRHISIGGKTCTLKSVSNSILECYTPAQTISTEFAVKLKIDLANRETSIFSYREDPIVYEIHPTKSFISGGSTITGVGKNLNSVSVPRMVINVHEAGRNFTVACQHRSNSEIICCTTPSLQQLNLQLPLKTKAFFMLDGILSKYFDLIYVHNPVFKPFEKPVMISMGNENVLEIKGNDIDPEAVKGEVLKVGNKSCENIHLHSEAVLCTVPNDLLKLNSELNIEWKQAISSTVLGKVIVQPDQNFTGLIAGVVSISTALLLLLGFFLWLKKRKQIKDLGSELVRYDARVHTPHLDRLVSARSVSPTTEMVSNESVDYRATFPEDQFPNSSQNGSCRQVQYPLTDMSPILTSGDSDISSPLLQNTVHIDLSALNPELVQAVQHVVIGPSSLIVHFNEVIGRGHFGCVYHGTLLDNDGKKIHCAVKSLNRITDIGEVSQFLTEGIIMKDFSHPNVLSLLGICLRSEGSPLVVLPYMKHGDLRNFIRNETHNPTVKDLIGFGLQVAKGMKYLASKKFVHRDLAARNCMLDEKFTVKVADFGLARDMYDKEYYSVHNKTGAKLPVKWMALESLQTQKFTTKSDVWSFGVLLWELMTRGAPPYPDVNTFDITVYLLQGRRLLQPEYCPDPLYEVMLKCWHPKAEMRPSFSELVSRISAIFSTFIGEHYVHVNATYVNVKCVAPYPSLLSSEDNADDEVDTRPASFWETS

Experiment [8] has as its target human p21 Activated Kinase 4 (PAK4), PAK4 (gene 10298) (UniProt O96013). Kind of experiment: NVS_ENZ_hPAK4: NovaScreen (NVS) Enzymatic Assay for human p21 Activated Kinase 4 (PAK4) (AID 2283189). Put shortly: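 Cell-free recombinant human PAK4 activity assay; fluorescent substrate and product separated by electrophoretic mobility shift, read 1 h after dosing. Initially tested in duplicate at 25 uM, relative to DMSO baseline.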

Experiment [9] concerns the target human FYN Proto-Oncogene, Src family Tyrosine Kinase (Fyn), FYN (gene 2534) (UniProt P06241). Briefly: NVS_ENZ_hFyn: NovaScreen (NVS) Enzymatic Assay for human FYN Proto-Oncogene, Src family Tyrosine Kinase (Fyn) (AID 2283161). Put shortly:
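Recombinant enzyme with fluorescent substrate, product separated by electrophoretic mobility shift; read 1 h after dosing. Duplicate 25 uM single-point screen, actives retested in concentration series; loss of signal vs DMSO.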

Experiment [10] deals with Collagenase 3 (Homo sapiens) (UniProt P45452). Kind of experiment: NVS_ENZ_hMMP13: NovaScreen (NVS) Enzymatic Assay for human Matrix Metalloproteinase-13 (MMP13) (AID 2283182). Put shortly:
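Recombinant MMP13 cleaving fluorescent substrate, cell-free, measured 1 h after dosing. Primary duplicate screen at 25 uM; actives tested in concentration-response up to 50 uM; loss of signal relative to DMSO.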

The target in experiment [11] is human Matrix Metalloproteinase-3 (MMP3), MMP3 (gene 4314) (UniProt P08254). Kind of experiment: NVS_ENZ_hMMP3: NovaScreen (NVS) Enzymatic Assay for human Matrix Metalloproteinase-3 (MMP3) (AID 2283185). In short, it runs like this:
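Cell-free recombinant human MMP3 activity, fluorescence intensity read 1 h after dosing. Primary screen duplicate at 25 uM, actives retested in concentration series; loss of signal vs DMSO baseline.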

Experiment [12] has as its target human Matrix Metalloproteinase-7 (MMP7), MMP7 (gene 4316) (UniProt P09237). Briefly: NVS_ENZ_hMMP7: NovaScreen (NVS) Enzymatic Assay for human Matrix Metalloproteinase-7 (MMP7) (AID 2283183). Put shortly: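 Cell-free fluorescence enzymatic assay read 1 h after compound addition, activity loss analyzed against DMSO. Primary duplicate testing at 25 uM; compounds meeting threshold rerun in singleton concentration-response up to 50 uM.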

For experiment [13], the target named is Histone deacetylase 3 (Homo sapiens) (UniProt O15379). Briefly: NVS_ENZ_hHDAC3: NovaScreen (NVS) Enzymatic Assay for human Histone Deacetylase 3 (HDAC3) (AID 2283163). Put shortly: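 Recombinant human HDAC3 with fluorescent substrate, 1 h after dosing; product separated from substrate by electrophoretic mobility shift and read by fluorescence. Primary screen at 25 uM in duplicate; actives (e.g. ≥30% inhibition) retested in concentration-response up to 50 uM.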

For experiment [14], the target named is human Mitogen-Activated Protein Kinase 1 (MAPK 1), MAPK1 (gene 5594) (UniProt P28482). Briefly: NVS_ENZ_hMAPK1: NovaScreen (NVS) Enzymatic Assay for human Mitogen-Activated Protein Kinase 1 (MAPK 1) (AID 2283175). Put shortly: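 Cell-free recombinant human MAPK1 enzymatic assay, fluorescence/electrophoretic mobility shift read at 1 h; loss of signal vs DMSO. Primary screen in duplicate at 25 uM; actives (e.g. ≥30% inhibition) run as concentration-response up to 50 uM.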

Records with an inconclusive call do not appear. A structure can be active in one record and inactive in another. Activity calls are given as the source filed them. The calls were made as follows: active = hit-call score of the fitted dose curve at least 0.9, where 1 is the maximum; inconclusive = response in the unintended direction; inactive = score below 0.9.

Chain of human Matrix Metalloproteinase-7 (MMP7), MMP7 (gene 4316) (P09237 whole entry, looked up): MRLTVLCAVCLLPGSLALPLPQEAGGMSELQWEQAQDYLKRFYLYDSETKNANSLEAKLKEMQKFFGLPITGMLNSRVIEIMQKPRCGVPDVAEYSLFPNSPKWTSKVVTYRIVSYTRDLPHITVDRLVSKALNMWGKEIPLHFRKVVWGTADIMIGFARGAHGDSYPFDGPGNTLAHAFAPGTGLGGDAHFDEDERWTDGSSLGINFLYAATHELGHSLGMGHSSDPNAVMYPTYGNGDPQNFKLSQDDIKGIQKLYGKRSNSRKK
Chain of human Matrix Metalloproteinase-3 (MMP3), MMP3 (gene 4314) (P08254 whole entry, looked up): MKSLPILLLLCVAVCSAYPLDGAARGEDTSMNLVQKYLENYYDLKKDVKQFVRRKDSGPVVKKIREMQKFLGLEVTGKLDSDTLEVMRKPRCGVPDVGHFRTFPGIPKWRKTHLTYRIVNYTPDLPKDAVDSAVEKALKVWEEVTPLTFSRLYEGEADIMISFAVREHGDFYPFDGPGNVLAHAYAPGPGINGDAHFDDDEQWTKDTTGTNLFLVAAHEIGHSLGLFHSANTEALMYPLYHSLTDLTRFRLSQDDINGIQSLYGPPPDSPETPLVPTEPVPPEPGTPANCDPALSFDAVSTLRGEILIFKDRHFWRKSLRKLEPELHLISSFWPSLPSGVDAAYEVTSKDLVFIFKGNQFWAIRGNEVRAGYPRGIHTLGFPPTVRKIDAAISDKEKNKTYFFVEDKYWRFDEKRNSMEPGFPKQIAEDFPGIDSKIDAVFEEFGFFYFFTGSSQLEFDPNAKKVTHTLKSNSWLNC
Chain of human p21 Activated Kinase 4 (PAK4), PAK4 (gene 10298) (O96013 whole entry, looked up): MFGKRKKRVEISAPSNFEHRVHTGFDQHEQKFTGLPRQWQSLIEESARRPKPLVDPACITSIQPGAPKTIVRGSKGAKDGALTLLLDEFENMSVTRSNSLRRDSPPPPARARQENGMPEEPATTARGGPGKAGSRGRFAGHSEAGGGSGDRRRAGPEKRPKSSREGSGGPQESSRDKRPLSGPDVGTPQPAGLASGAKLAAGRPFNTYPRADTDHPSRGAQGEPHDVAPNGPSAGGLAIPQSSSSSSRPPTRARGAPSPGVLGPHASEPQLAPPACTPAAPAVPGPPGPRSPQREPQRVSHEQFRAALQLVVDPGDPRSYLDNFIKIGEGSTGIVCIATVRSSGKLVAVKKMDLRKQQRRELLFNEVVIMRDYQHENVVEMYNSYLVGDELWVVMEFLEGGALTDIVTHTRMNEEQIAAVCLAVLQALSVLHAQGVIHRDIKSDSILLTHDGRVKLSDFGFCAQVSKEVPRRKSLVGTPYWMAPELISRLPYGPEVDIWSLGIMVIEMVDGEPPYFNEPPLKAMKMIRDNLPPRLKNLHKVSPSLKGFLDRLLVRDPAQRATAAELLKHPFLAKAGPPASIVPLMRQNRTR

For `CCC(=NOC/C=C/Cl)C1=C(O)CC(C2CCOCC2)CC1=O` (stereo not given), in experiment [1], the outcome was inactive.
As for `CCC(CC)Nc1c([N+](=O)[O-])cc(C)c(C)c1[N+](=O)[O-]`, in experiment [2], the outcome was inactive.
Regarding `O=C(O)c1cc(Oc2ccc(C(F)(F)F)cc2Cl)ccc1[N+](=O)[O-]`, the molecule was called inactive in experiment [3] and in experiment [4].
For the molecule `CC(C1CC1)C(O)(Cn1cncn1)c1ccc(Cl)cc1` (stereo not given), the molecule was called inactive in [5].
`CC[C@H](C)[C@H]1O[C@]2(C=C[C@@H]1C)C[C@@H]1C[C@@H](C/C=C(\C)[C@@H](O[C@H]3C[C@H](OC)[C@@H](O[C@H]4C[C@H](OC)[C@@H](NC)[C@H](C)O4)[C@H](C)O3)[C@@H](C)/C=C/C=C3\CO[C@@H]4[C@H](O)C(C)=C[C@@H](C(=O)O1)[C@]34O)O2`: the AC50 (as a rule, the concentration at which the activity in the assay is half-maximal) in experiment [6] was 15.4 µM (active); in experiment [4], 25 µM (active). In addition, the call in experiment [7], in experiment [8] and in experiment [3] was inactive.
`CC(C)[C@H](C(=O)O[C@H](C#N)c1cccc(Oc2ccccc2)c1)c1ccc(Cl)cc1`: the outcome in experiment [9] was inactive. Besides, the AC50 in experiment [10] is 13 µM (active).
`C#CC(C)(C)NC(=O)c1cc(Cl)cc(Cl)c1`: the outcome in experiment [11] was inactive.
For the molecule `CCOP(=S)(OCC)OC(Cl)C(Cl)(Cl)Cl` (stereo not given), the call in experiment [11] was inactive.
With `CCOP(=O)(OCC)Oc1cc(C)nc(C(C)C)n1`, in experiment [12], the AC50 was 11.8 µM (active). In addition, the result in experiment [11] was inactive.
For `CNc1cnn(-c2cccc(C(F)(F)F)c2)c(=O)c1Cl`, the call in experiment [13] was inactive.
`CCc1cnc(C2=NC(C)(C(C)C)C(=O)N2)c(C(=O)O)c1` (stereo not given): in experiment [12], the AC50 is 8.62 µM (active).
For the molecule `CN(C)[C@@H]1C(=O)C(C(N)=O)=C(O)[C@@]2(O)C(=O)C3=C(O)c4c(O)cccc4[C@@](C)(O)[C@H]3[C@H](O)[C@@H]12`, the AC50 is 15 µM (active) in [14], 19.1 µM (active) in experiment [5], 9.28 µM (active) in [8] and 23.1 µM (active) in experiment [4]. Further, the molecule was called inactive in [5], in [12] and in [8].
